Data reported in PubChem BioAssay (EPA / NIEHS).
Activity calls are given as the source filed them. Rule for the calls: active = hit-call score of the fitted dose curve at least 0.9, where 1 is the maximum; inactive = score below 0.9.

Test: ATG_TA_CIS: Attagene CIS-FACTORIAL HepG2 Assay for human TA Basal Promoter (AID 2282964)
Conditions: HepG2 Attagene CIS-factorial TA basal promoter reporter; actives raise or lower the signal
How it was run: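 Background internal-marker endpoint from a 52-component HepG2 cis-reporter panel. Cells treated 24 h; reporter transcripts quantified via RT-PCR and CE fluorescence against DMSO baseline.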
For `Cc1c(C(=O)O)c(O)cc2c1C(=O)c1c(O)c([C@@H]3O[C@H](CO)[C@@H](O)[C@H](O)[C@H]3O)c(O)c(O)c1C2=O`, the outcome was “inactive”.
In the case of `Cc1cc(NC(=O)C(=O)O)cc(C)c1Oc1ccc(O)c2c1CCC2`, the outcome is reported as “inactive”.
With `CCCCCCCCCCO` the outcome was “inactive”.
In the case of `CCc1c(C(=O)NN2CCCCC2)nn(-c2ccc(Cl)cc2Cl)c1-c1ccc(Br)cc1`, the outcome is reported as “inactive”.
With `COc1cc(S(=O)(=O)O)c(C)cc1N=Nc1c(O)ccc2cc(S(=O)(=O)O)ccc12` the outcome was “inactive”.
For `CCOC(=O)C(C)(C)Oc1ccc(Cl)cc1`, the outcome was “inactive”.
In the case of `CN1CCN(Cc2cc(-c3ccc4[nH]c(=O)oc4c3)co2)[C@@H](c2ccc(F)cc2)C1`, the AC50 is reported as 33 µM (active).
In the case of `FC(F)(F)C(F)(F)C(F)(F)C(F)(F)C(F)(F)C(F)(F)CCI`, the outcome is reported as “inactive”.
With `CNC(=O)[C@H]1O[C@@H](n2cnc3c(NCc4cc(Cl)ccc4OCc4cc(C)no4)ncnc32)[C@H](O)[C@@H]1N` the outcome was “inactive”.
For `CCCCc1ccc2c(n1)[C@@H](c1ccc(OC)cc1C[C@H](C)C(=O)O)[C@H](C(=O)O)[C@H]2c1ccc2c(c1)OCO2`, the outcome was “inactive”.
With `O=C(O)CCCCC(=O)O` the outcome was “inactive”.
In the case of `CCCCCCCCCCCC(=O)OC`, the outcome is reported as “inactive”.
With `Cc1ccc(Cl)cc1` the outcome was “inactive”.
With `CC(CO)OC(C)CO` (centres undefined) (tested in a mixture with another compound) the outcome was “inactive”.
With `COCCOCCOC` the outcome was “inactive”.
In the case of `CC(=O)OCCOCCOCCOC(C)=O`, the outcome is reported as “inactive”.
With `COc1cc(-c2nc(NC(=O)c3cc4cc(C)cc(C)c4n3CC(=O)O)sc2CCC2CCCCC2)c(OC)cc1Cl` the AC50 was 10.3 µM (active).
With `O=C(O)Cc1ccccc1Nc1c(Cl)cccc1Cl` the outcome was “inactive”.
With `Cc1ccccc1Cl` the outcome was “inactive”.
In the case of `Cc1nc(C)nc(N2C[C@@H](C)N(c3ccnc([C@@H](C)O)n3)[C@@H](C)C2)n1`, the outcome is reported as “inactive”.
In the case of `NS(=O)(=O)c1cc2c(cc1Cl)NCNS2(=O)=O`, the outcome is reported as “inactive”.
With `NC(=O)Cn1c(=O)cc(CCN2CCN(c3nccc4sccc34)CC2)c2ccc(F)cc21` the outcome was “inactive”.
In the case of `Cc1cc(=O)[nH]c(=S)[nH]1`, the outcome is reported as “inactive”.
In the case of `CCCCN(CCCC)CCCC`, the outcome is reported as “inactive”.
In the case of `Cc1nc(-c2ccc3c(c2)CCN(CCC2CCC(NC(=O)/C=C/c4ccc(F)cc4)CC2)CC3)no1` (centres undefined), the outcome is reported as “inactive”.
With `COc1cc(/C=C/C(=O)CC(=O)/C=C/c2ccc(O)c(OC)c2)ccc1O` the outcome was “inactive”.
With `O=c1[nH]cc(F)c(=O)[nH]1` the outcome was “inactive”.
With `CN[C@H]1CC[C@@H](c2ccc(Cl)c(Cl)c2)c2ccc(S(N)(=O)=O)cc21` the outcome was “inactive”.
For `Nc1nc(N)c2nc(CNc3ccc(C(=O)N[C@@H](CCC(=O)O)C(=O)O)cc3)cnc2n1`, the outcome was “inactive”.
